Compound activity deposited in PubChem BioAssay by National Center for Advancing Translational Sciences (NCATS).
The list is not random: actives were taken first. Their share in the collection is about 6.6%.
HepG2 viability – counter-screen for TGF-b inhibitors: cytotoxicity in HepG2 cells; HepG2 CAGA-GFP viability, ATP luminescence, 18 h; Potency, µM (titrated, usually from 46.1 µM), without a hit: at the top dose activity change, negative = cytotoxicity, most hits filed as cytotoxic; 0.76% of 410,000 active
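HepG2 CAGA-GFP cells (1000/well, DMEM with 1% FBS) received compound, then TGF-beta at 500 pg/mL final, and were incubated 18 hours at 37 degrees C. Viability was read by CellTiter-Glo luminescence. Media-only wells were set as complete cell-killing and DMSO as no toxicity.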
KB-3-1 tox – kills parental KB-3-1 adenocarcinoma cells | KB-3-1 viability, CellTiter-Glo ATP luminescence, 72 h | Potency, µM (highest dose often 46.1 µM), most hits filed as cytotoxic | 1.4% of 400,000 active | AID 1347075; also: % is scaled to controls: 0 for no effect and ±100 for the full control effect; nearly all actives have a fitted effect of over 60% in size
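Viability of parental KB-3-1 cells, measured by CellTiter-Glo luminescence, followed a 72 h incubation at 37 °C with pinned compounds in phenol-red-free DMEM containing 10% FBS.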
TGFb inhibitor – TGF-b pathway inhibition; HepG2 CAGA-GFP TGF-b/SMAD3 reporter, GFP fluorescence, 18 h; TGF-beta stimulated, 500 pg/mL final; Potency, µM (highest dose often 46.1 µM), for inactives: top-dose activity, negative = inhibition, actives largely listed as inhibitors; 1.2% of 410,000 active; also: % is scaled to controls: 0 for no effect and ±100 for the full control effect; nearly all actives have a fitted effect of over 65% in size
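Cell-based qHTS in HEPG2 carrying a CAGA-GFP Smad reporter; compounds added before 500 pg/mL final TGF-beta, 18 h incubation at 37 degrees C, GFP fluorescence quantified per cell by imaging cytometry.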
KB-V1 cytotox – kills drug-selected multidrug resistant KB-V1 cells; KB-V1 MDR cells viability, CellTiter-Glo, 72 h; Potency, µM (doses to about 46.1 µM), most hits filed as cytotoxic; 3.4% of 400,000 active; also: % is scaled to controls: 0 for no effect and ±100 for the full control effect; nearly all actives have a fitted effect of over 60% in size
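Cytotoxicity toward P-gp-expressing KB-V1 cells was determined as loss of CellTiter-Glo luminescence after 72 h at 37 degrees C. Compounds were tested in quantitative HTS format across a concentration range, with curves fitted to normalized data.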
HT1080NT lethal – kills 2HG-producing HT-1080-NT fibrosarcoma cells; HT-1080-NT fibrosarcoma viability, CellTiter-Glo ATP luminescence, 48 h; Potency, µM (highest dose often 46.1 µM), for inactives: top-dose activity, negative = less viability, hits mostly cytotoxic; 1.6% of 360,000 active;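 also: NT is the 2HG producing partner of a matched IDH1 knockdown line; 0% = DMSO-treated cells and -100% = media-only wells without cells; nearly all actives have a fitted effect of over 55% in size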
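Viability of the 2HG-overproducing fibrosarcoma line after 48 hours of compound exposure at 37 degrees C was determined by luminescence with CellTiter-Glo, and concentration-effect curves were then fitted and categorized.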
HT1080 IDH1KD tx – HT-1080 IDH1 knockdown cell toxicity (counter line); Potency, µM (top dose mostly 46.1 µM), inactives show at the top dose activity, negative = toxicity, actives largely listed as cytotoxic; HT-1080 IDH1 knockdown viability, ATP luminescence, 48 h; 2% of 360,000 active;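 also: 0% = DMSO wells and -100% = cell-free medium wells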
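Knockdown cells (IDH1KD HT-1080) received compounds 2 h after plating at 750 cells/well and were kept 48 h at 37 °C in 5% FBS RPMI. A CellTiter-Glo luminescence read gave % activity for curve fitting.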
Active calls of the source: *; i = inactive; ? = inconclusive; nt = no result shown. Calls follow the shape of the dose curve; as a rule, active = well fitted curve in the direction sought with a large enough effect; inconclusive = small, poorly fitted or top-dose-only effect, or another doubt; inactive = no such curve, though single readings can be large; an effect the other way counts as inactive or inconclusive. Potency is read from the fitted curve at half-maximal effect.

SMILES	HepG2 viability	KB-3-1 tox	TGFb inhibitor	KB-V1 cytotox	HT1080NT lethal	HT1080 IDH1KD tx
CC(C)Oc1ccc(C(=O)N2CCC(c3nc4ccccc4s3)CC2)cc1	-30%	i	?	i	nt	nt
COc1ccc(NC(=O)CSCC(=O)N(C)Cc2ccc3c(c2)OCCO3)cc1	4%	i	4%	15µM*	7%	9%
COc1ccc(/C=C/C(=O)Nc2ccc3nc4c(c(Nc5ccccc5OC)c3c2)CCCC4)cc1	-84%	nt	7.1µM*	nt	nt	nt
CC(SCc1ccccc1)C(=O)Nc1ccc(F)cc1 (configuration not stated)	-5%	i	-7%	?	-4%	-8%
Cc1ccc(C2C3=C(CC(C)(C)CC3=O)NC3=C2C(=O)c2ccccc23)cc1 (configuration not stated)	3%	?	-5%	i	?	-29%
Cc1cc(NC(=O)CN2C(=O)CSc3ccc(S(=O)(=O)N(C)C)cc32)ccc1Br	-15%	i	?	i	nt	nt
COc1ccc(C(=O)N/N=C/c2ccc3cccc(OCc4ccccc4)c3n2)cc1	-24%	?	-10%	i	?	?
CCc1c(C)c2ccc(O)c(CN3CCN(c4cc(Cl)ccc4C)CC3)c2oc1=O	0%	i	-3%	i	nt	nt
O=C(Nc1ccc(OC(F)(F)F)cc1)Nc1cccc([N+](=O)[O-])c1	7.9µM*	12µM*	?	16µM*	?	?
CC(C)C(=O)Nc1nnc(CSCc2ccccc2F)s1	4%	i	-3%	18µM*	4%	0%
O=C(NCCc1ccccc1)C(=O)NCCC1CCCCN1S(=O)(=O)c1cccs1 (configuration not stated)	-23%	i	-7%	2.3µM*	-8%	-2%
COC(=O)C1=C[C@@H](C(=O)OC)C2C3=C(C(=O)[C@]2(C)NC(=O)c2ccccc2)[C@H](C)n2c(=O)n(C)c(=O)n2[C@@H]3C1 (some centres not stated)	-3%	nt	-2%	nt	nt	nt
NC(=O)Cn1c(=O)n(CCCCCC(=O)NCc2ccccc2)c(=O)c2sccc21	0%	i	-3%	i	nt	nt
COc1ccc(NC(=O)C(=O)NCCC2CCCCN2S(=O)(=O)c2cccs2)cc1 (configuration not stated)	5%	2.6µM*	2%	1.8µM*	?	5.8µM*
COc1ccccc1-c1nc(-c2ccccn2)no1	-100%	?	6%	?	21µM*	23µM*
CCOC(=O)CC1(CCc2ccccc2)Oc2ccccc2N1S(=O)(=O)c1ccc(C)cc1 (configuration not stated)	nt	18µM*	nt	?	-2%	-8%
CCC(C)Sc1nc2c(c(=O)[nH]c(=O)n2C)n1Cc1ccc(Cl)cc1 (configuration not stated)	-10%	?	45%	9.2µM*	-26%	-26%
CCOC(=O)C1=Nc2ccccc2C1=[N+]=[N-]	4%	?	?	2.6µM*	-25%	?
Cc1oc(-c2ccccc2F)nc1Cn1c(SCc2cccc(Cl)c2)nc2ccncc21	-19%	nt	18µM*	nt	nt	nt
COc1ccc(Cl)cc1NC(=O)c1cc(S(=O)(=O)NC2CCCCCC2)ccc1F	-6%	nt	?	nt	nt	nt
Cc1c(CNCCCc2ccccc2)c(C(=O)O)c(C)n1Cc1cccc(Cl)c1	-15%	i	-18%	?	nt	nt
Cc1ccc(NC(=O)N2CCC(C(=O)c3ccc(F)cc3)CC2)cc1	2%	i	-14%	23µM*	-15%	-15%
CCOc1ccccc1C1C(C(=O)Nc2ccccc2)=C(C)Nc2c(C(=O)Nc3ccc(F)cc3)cnn21 (configuration not stated)	5%	i	-14%	i	nt	nt
CC(=O)c1cc2c(cc1NC(=O)Cn1nc(-c3ccc(C)cc3)ccc1=O)OCO2	-24%	23µM*	?	9.2µM*	1%	-7%
COC(=O)[C@]12CCCCC=C1N(Cc1cccc3ccccc13)C(=O)[C@H](CC(=O)NCCC(C)C)C2	nt	?	nt	18µM*	?	?
SMILES	HepG2 viability	KB-3-1 tox	TGFb inhibitor	KB-V1 cytotox	HT1080NT lethal	HT1080 IDH1KD tx
Cc1c(Cl)cccc1NC(=O)Nc1ccc2snnc2c1	-36%	?	?	?	nt	nt
CCOC(=O)c1c(C)[nH]c(C(=O)COC(=O)c2oc3ccccc3c2C)c1C	-18%	?	0%	i	3%	0%
O=C(CSc1oc(-c2ccccc2)nc1S(=O)(=O)c1ccc(Cl)cc1)NC1CCCCC1	-1%	i	0%	i	nt	nt
O=C1C=C(Nc2ccc(Cl)cc2)CC(c2ccc(Cl)cc2)C1 (configuration not stated)	-41%	i	-23%	23µM*	?	-21%
O=C(NC(=S)Nc1ccccc1Br)c1ccc2c(c1)OCO2	-38%	nt	0%	nt	7%	2%
CCOC(=O)CSc1cc(-c2ccccc2)nc2ncnn12	-49%	i	-25%	i	?	18µM*
COc1cc(/C=C2\CC/C(=C\c3ccc(OCCO)c(OC)c3)C2=O)ccc1OCCO	2%	i	0%	i	-25%	-13%
O=C(NCc1ccccc1Cl)c1ccc2c(c1)N(Cc1ccccc1)C(=O)c1ccccc1S2	-20%	nt	1%	nt	nt	nt
CC(C)c1ccc(OCc2cc(=O)n3c(-c4ccccc4)csc3n2)cc1	1%	i	-6%	?	nt	nt
CCOc1ccc(NC(=O)c2cc3cc(C)ccc3n2C)cc1	-73%	i	14%	i	nt	nt
Cc1ccc(C(=O)CSc2nnc(-c3ccccc3)n2-c2ccccc2)cc1	-18%	i	-7%	?	nt	nt
COc1ccccc1NC(=O)CSc1nnc(-c2nonc2NC(C)=O)n1-c1ccccc1	4%	i	-13%	i	nt	nt
N/C(=N\c1nnc(-c2ccncc2)s1)Nc1ccc(Cl)c(Cl)c1	nt	i	nt	i	nt	nt
CC1(C(=O)NS(=O)(=O)c2ccccc2OC(F)(F)F)CCN1C(=O)c1ccco1 (configuration not stated)	-2%	i	7%	i	14%	13%
